Calls of active or inactive are those of the source. How the source made its calls: active means hit-call score of the fitted dose curve at least 0.9, where 1 is the maximum; inactive means score below 0.9.

The nature of this experiment: ATG_MRE_CIS: Attagene CIS-FACTORIAL HepG2 Assay for human Metal Responsive Element (MRE) (AID 2282954). The following applies: HepG2 MRE cis-reporter transcription, Attagene multiplex; actives raise or lower the signal. The procedure:
ATG_CIS is a cell-based, multiplexed-readout assay that uses HepG2, a human liver cell line, with measurements taken at 24 hours after chemical dosing in a 24-well plate.ATG_MRE_CIS is one of 52 assay component(s) measured or calculated from the ATG_CIS assay. It is designed to make measurements of mRNA induction, a form of inducible reporter, as detected with fluorescence intensity signals by Reverse transcription polymerase chain reaction (RT-PCR) and Capillary electrophoresis technology.Data from the assay component ATG_MRE_CIS was analyzed into 1 assay endpoint. This assay endpoint, ATG_MRE_CIS, was analyzed with bidirectional fitting relative to DMSO as the negative control and baseline of activity. Using a type of inducible reporter, measures of mRNA for gain or loss-of-signal activity can be used to understand the reporter gene at the transcription factor-level as they relate to the gene MTF1. Furthermore, this assay endpoint can be referred to as a primary readout, because this assay has produced multiple assay endpoints where this one serves a reporter gene function. To generalize the intended target to other relatable targets, this assay endpoint is annotated to the dna binding intended target family, where the subfamily is zinc finger.
Human liver HepG2 cells are transiently transfected with multiple reporter transcription units (MRTUs) in 6-well plates using FuGene 6 reagent (Roche; 3 ml FuGene/1 mg DNA). The MRTU constructs are regulated by a cis-regulating element (promoter). […] A major difference between the CIS and TRANS system is that in CIS activities of endogenous TFs are measured, whereas the TRANS assay evaluates changes in activities of exogenous, chimeric NR-Gal4 proteins. […] At the end of 24 hour incubation, total RNA was isolated using TriZol reagent (Invitrogen). The isolated RNA is then reverse-transcribed using oligo(dT) primer and Mo-MLV reverse transcriptase (Invitrogen) with DNAse I (Ambion) treatment for 30 min. The one-tenth of the produced cDNA was amplified by PCR using Taq DNA polymerase (Invitrogen) and two reporter sequence-specific primers. The PCR products were fluorescently labeled by primer extension with 6-arboxyfluorescein (6-FAM) 5'-labeled reporter sequence-specific primer (2 min at 95 C, 20 s at 68 C and 10 min at 72 C) and these products were digested with 5U of HpaI (New England Biolabs) for 2h at 37 C. The fragments were purified using Qiaquick PCR columns (Qiagen), analyzed on an ABI 3130xL genetic analyzer (Applied Biosystems) with peak positions identified by using a set of X-rhodamine (ROX)-labeled MapMarker1000 molecular weight standards (BioVentures). The raw capillary electrophoresis data was processed using Attagraph software (Attagene).
The AC50 is the concentration at which the activity in the assay is half-maximal. For `Cc1ccccc1OP(=O)(Oc1ccccc1)Oc1ccccc1`, the concentration at half-maximal activity (AC50) was 59.8 µM (active).
`CCOP(=S)(OCC)SCSc1cc(Cl)ccc1Cl`: the molecule was called inactive.
For the molecule `NC(=O)CCl`, the molecule was called inactive.
Same read-out and setting: next, `CC(C)[C@H](C(=O)OC(C#N)c1cccc(Oc2ccccc2)c1)c1ccc(OC(F)F)cc1` (stereo not given in full): “inactive”; `Cc1cccc(OP(=O)(Oc2cccc(C)c2)Oc2cccc(C)c2)c1`: “inactive”; `O=[N+]([O-])c1ccccc1O`: “inactive”.
As to `CC(C)CP(=S)(S)CC(C)C`, the outcome was inactive.
On the same count and under the same terms, for `O=C1C=CC(=O)c2ccccc21` the value was “inactive”; for `CCOC(=O)OC1=C(c2cc(C)ccc2C)C(=O)NC12CCC(OC)CC2` (stereo not given), “inactive”; for `CCOP(=S)(OCC)O/N=C(\C#N)c1ccccc1`, “inactive”.
Same read-out and setting: next, `N#Cc1ccccc1Cl`: “inactive”.
As to `O=S(=O)(F)C(F)(F)C(F)(F)C(F)(F)C(F)(F)F`, the outcome was inactive.
The same measure, in the same setting: next, `ClCc1ccccc1CCl`: “inactive”; `CN(CCCC(O)c1cccnc1)N=O` (stereo not given): “inactive”; `C#CCOC(=O)/C=C(C)/C=C/CC(C)CCCC(C)C` (stereo not given): “inactive”.
On the same count and under the same terms, for `ClCCCCl` the value was “inactive”.
The same measure, in the same setting: for `N#CCC#N` the value was “inactive”; for `CCCCCCCCCCBr`, “inactive”.
Take `CCCCN(CCCC)C(=S)S`: the half-maximal activity concentration (AC50) is 112 µM (active).
`COc1ccc(N)cc1`: the outcome was inactive.
As for `CC(C)[C@@H](Nc1ccc(C(F)(F)F)cc1Cl)C(=O)OC(C#N)c1cccc(Oc2ccccc2)c1` (stereo not given in full), the molecule was classed as inactive.
For the molecule `CC(C)[N+](=O)[O-]`, the molecule was classed as inactive.
Same read-out and setting: for `CCOc1cc(C=O)ccc1O` the value was “inactive”; for `Cc1cc(C)cc(C)c1`, “inactive”.
Same read-out and setting: next, `Clc1ccc(C(Cl)(Cl)Cl)cn1`: “inactive”; `CCN(N=O)C(N)=O`: “inactive”; `N#CS`: “inactive”.
On to `CCOC(=O)c1ccccc1S(=O)(=O)NC(=O)Nc1nc(Cl)cc(OC)n1`, for which the molecule was called inactive.
Take `CCOC(=O)C(SP(=S)(OC)OC)c1ccccc1` (stereo not given): the AC50 is 37.3 µM (active).
On to `COC(=O)c1cc(Oc2ccc(Cl)cc2Cl)ccc1[N+](=O)[O-]`, for which the concentration at half-maximal activity (AC50) was 17.9 µM (active).
In the case of `O=C=Nc1ccc(Cl)cc1`, the call was inactive.
On the same count and under the same terms, next, `C=CCN=C=S`: “inactive”.
Same read-out and setting: for `CC1(C)COP(Oc2ccccc2)OC1` the value was “inactive”; for `CC(C)(C1CCC(O)CC1)C1CCC(O)CC1` (stereo not given), “inactive”.
`O=C1c2ccccc2C(=O)C1C(=O)C(c1ccccc1)c1ccc(Cl)cc1` (stereo not given): the AC50 is 17.8 µM (active).
Consider `O=[N+]([O-])c1ccc(Cl)c([N+](=O)[O-])c1`, for which the call was inactive.
The same measure, in the same setting: next, `OCCN(CCO)CCO`: “inactive”.
The same measure, in the same setting: next, `Nc1nc(=S)[nH][nH]1`: “inactive”.
On to `O=S1OC[C@@H]2[C@H](CO1)[C@]1(Cl)C(Cl)=C(Cl)[C@@]2(Cl)C1(Cl)Cl` (stereo not given in full), for which the half-maximal activity concentration (AC50) is 66.4 µM (active).
For the molecule `CC1(C)[C@H](/C=C2\CCSC2=O)[C@@H]1C(=O)OCc1coc(Cc2ccccc2)c1`, the AC50 was 19.8 µM (active).

Source of the values: PubChem BioAssay (EPA / NIEHS).
